Experimental data from the supplement of paper PMC10849652.
Targets with a hit are over-represented here; the source holds about 7,900 in all. About 0.6% of all pairs of compound and target were hits. Unmarked numbers belong to inactive results.

Assays:
Test in all cases: log2 fold change, soluble protein after heating vs DMSO (PISA); higher = thermal stabilisation; K562 cells, 10 uM, 30 min; active = over 0.2 and 3.5 SD of the protein, either way, in both replicates (recomputed)
bafetinib = compound: Cc1ccc(NC(=O)c2ccc(CN3CC[C@H](N(C)C)C3)c(C(F)(F)F)c2)cc1Nc1nccc(-c2cncnc2)n1 [bafetinib]
How it was run: (§1)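 K562 cells at 2×10^6 cells/mL were treated with 10 μM compound for 30 min. Aliquots were heated for 3 min across 48°C-58°C, pooled, and extracted in PBS with 0.5% NP-40 at 4°C; soluble protein was the supernatant after 21,000xg for 90 min. Soluble protein was quantified by TMTpro 16plex LC-MS/MS with channel sums equalised, and reported as log2 fold change in thermal stability against DMSO controls, with values from duplicates.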

[1] = compound: Cc1cccc(CC(=O)N2CCc3c2ccc(-c2cn(C)c4ncnc(N)c24)c3F)n1
How it was run: as §1

nilotinib = compound: Cc1cn(-c2cc(NC(=O)c3ccc(C)c(Nc4nccc(-c5cccnc5)n4)c3)cc(C(F)(F)F)c2)cn1 [nilotinib]
How it was run: as §1

[2] = compound: Cc1nc(Nc2n[nH]c3c2CN(C(=O)N[C@H](CN(C)C)c2ccccc2)C3(C)C)c2sccc2n1
How it was run: as §1

dasatinib = compound: Cc1nc(Nc2ncc(C(=O)Nc3c(C)cccc3Cl)s2)cc(N2CCN(CCO)CC2)n1 [dasatinib]
How it was run: as §1

[3] = compound: Cc1ncc(-c2ccnc(Nc3ccc(S(C)(=O)=O)cc3)n2)n1C(C)C
How it was run: as §1

[4] = compound: Cn1cc(-c2ccc3c(c2)CCN3C(=O)Cc2cccc(C(F)(F)F)c2)c2c(N)ncnc21
How it was run: as §1

[5] = compound: Cn1cc(-c2ccc3nnc(C(F)(F)c4ccc5ncccc5c4)n3n2)cn1
How it was run: as §1

tipifarnib = compound: Cn1cncc1[C@@](N)(c1ccc(Cl)cc1)c1ccc2c(c1)c(-c1cccc(Cl)c1)cc(=O)n2C [tipifarnib]
How it was run: as §1

mubritinib = compound: FC(F)(F)c1ccc(/C=C/c2nc(COc3ccc(CCCCn4ccnn4)cc3)co2)cc1 [mubritinib]
How it was run: as §1

[6] = compound: NC(=O)Nc1cc(-c2cccc(F)c2)sc1C(=O)N[C@H]1CCCNC1
How it was run: as §1

[7] = compound: NC(=O)c1cnc(N[C@@H]2CCCC[C@@H]2N)nc1Nc1cccc(-n2nccn2)c1
How it was run: as §1

[8] = compound: NC1(c2ccc(-c3nc4ccn5c(=O)[nH]nc5c4cc3-c3ccccc3)cc2)CCC1
How it was run: as §1

[9] = compound: NCC(=O)Nc1ccc(-n2nc(C(F)(F)F)cc2-c2ccc3c(ccc4ccccc43)c2)cc1
How it was run: as §1

entinostat = compound: Nc1ccccc1NC(=O)c1ccc(CNC(=O)OCc2cccnc2)cc1 [entinostat]
How it was run: as §1

vorinostat = compound: O=C(CCCCCCC(=O)Nc1ccccc1)NO [vorinostat]
How it was run: as §1

citarinostat = compound: O=C(CCCCCCNC(=O)c1cnc(N(c2ccccc2)c2ccccc2Cl)nc1)NO [citarinostat]
How it was run: as §1

silmitasertib = compound: O=C(O)c1ccc2c(c1)nc(Nc1cccc(Cl)c1)c1ccncc12 [silmitasertib]
How it was run: as §1

[10] = compound: O=C1NC(=O)C(c2cnc3ccccn23)=C1c1cn2c3c(cc(F)cc13)CN(C(=O)N1CCCCC1)CC2
How it was run: as §1

[11] = compound: c1cc(OCCN2CCCCC2)cc(-c2n[nH]c3ccc(-c4nnc[nH]4)cc23)c1
How it was run: as §1

Sequence of UniProt P48507 (P48507 whole entry, looked up): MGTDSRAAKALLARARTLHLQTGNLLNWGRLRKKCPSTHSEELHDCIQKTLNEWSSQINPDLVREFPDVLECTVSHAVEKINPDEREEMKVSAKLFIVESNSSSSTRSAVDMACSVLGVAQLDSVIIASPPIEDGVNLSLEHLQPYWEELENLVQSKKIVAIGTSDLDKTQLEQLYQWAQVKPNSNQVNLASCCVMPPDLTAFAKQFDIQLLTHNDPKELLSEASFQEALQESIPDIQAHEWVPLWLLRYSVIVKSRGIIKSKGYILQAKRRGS
Sequence of UniProt Q8NB37 (Q8NB37 whole entry, looked up): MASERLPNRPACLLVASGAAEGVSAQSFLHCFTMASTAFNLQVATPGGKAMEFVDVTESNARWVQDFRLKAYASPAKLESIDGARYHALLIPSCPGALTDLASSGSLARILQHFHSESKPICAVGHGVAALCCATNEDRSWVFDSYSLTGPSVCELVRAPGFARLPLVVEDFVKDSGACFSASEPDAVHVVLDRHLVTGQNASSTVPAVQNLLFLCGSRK
Sequence of UniProt O14929 (O14929 whole entry, looked up): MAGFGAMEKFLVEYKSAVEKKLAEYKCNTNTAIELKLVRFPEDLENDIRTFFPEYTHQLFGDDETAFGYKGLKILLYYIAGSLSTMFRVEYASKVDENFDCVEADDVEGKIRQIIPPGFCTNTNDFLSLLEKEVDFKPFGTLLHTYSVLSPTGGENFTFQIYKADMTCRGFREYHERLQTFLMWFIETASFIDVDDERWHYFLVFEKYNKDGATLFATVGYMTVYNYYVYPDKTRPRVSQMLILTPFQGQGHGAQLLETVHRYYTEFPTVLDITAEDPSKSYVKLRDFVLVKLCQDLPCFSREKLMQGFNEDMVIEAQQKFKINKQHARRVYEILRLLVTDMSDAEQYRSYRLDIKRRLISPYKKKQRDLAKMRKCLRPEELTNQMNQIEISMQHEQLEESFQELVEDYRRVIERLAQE
Sequence of UniProt Q13889 (Q13889 whole entry, looked up): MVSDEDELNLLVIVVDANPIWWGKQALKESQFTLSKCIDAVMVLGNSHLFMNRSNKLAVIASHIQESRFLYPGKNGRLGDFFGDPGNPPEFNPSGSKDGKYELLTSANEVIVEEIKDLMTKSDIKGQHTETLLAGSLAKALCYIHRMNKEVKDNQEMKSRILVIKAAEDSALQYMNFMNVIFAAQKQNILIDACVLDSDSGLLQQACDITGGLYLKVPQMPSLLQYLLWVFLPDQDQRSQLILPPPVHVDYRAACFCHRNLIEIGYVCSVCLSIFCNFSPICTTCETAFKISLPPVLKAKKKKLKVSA
Sequence of UniProt P22570 (P22570 whole entry, looked up): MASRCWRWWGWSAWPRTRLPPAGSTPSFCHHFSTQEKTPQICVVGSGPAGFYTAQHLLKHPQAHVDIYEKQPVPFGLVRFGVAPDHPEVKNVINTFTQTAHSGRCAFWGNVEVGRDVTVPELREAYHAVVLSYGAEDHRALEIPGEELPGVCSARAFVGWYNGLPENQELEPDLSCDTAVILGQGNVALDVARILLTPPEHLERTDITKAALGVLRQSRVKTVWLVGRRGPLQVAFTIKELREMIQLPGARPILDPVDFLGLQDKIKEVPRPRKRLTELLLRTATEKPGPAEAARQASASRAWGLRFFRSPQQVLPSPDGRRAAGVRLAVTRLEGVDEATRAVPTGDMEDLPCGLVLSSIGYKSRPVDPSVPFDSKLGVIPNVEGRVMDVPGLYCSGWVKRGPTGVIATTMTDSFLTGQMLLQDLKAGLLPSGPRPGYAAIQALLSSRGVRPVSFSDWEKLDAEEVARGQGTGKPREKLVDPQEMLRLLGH
Sequence of UniProt P37268 (P37268 whole entry, looked up): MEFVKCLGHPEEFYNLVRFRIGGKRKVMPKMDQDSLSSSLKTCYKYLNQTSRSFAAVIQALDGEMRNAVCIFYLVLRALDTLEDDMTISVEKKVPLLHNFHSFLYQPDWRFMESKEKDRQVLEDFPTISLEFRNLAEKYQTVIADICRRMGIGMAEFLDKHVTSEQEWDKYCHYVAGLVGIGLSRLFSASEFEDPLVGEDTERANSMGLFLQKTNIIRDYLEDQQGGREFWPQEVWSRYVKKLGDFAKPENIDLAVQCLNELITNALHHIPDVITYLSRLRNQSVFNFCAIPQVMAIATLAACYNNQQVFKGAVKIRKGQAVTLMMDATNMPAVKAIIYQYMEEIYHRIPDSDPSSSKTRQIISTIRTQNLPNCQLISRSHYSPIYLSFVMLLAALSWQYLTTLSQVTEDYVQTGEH
Sequence of UniProt P00390 (P00390 whole entry, looked up): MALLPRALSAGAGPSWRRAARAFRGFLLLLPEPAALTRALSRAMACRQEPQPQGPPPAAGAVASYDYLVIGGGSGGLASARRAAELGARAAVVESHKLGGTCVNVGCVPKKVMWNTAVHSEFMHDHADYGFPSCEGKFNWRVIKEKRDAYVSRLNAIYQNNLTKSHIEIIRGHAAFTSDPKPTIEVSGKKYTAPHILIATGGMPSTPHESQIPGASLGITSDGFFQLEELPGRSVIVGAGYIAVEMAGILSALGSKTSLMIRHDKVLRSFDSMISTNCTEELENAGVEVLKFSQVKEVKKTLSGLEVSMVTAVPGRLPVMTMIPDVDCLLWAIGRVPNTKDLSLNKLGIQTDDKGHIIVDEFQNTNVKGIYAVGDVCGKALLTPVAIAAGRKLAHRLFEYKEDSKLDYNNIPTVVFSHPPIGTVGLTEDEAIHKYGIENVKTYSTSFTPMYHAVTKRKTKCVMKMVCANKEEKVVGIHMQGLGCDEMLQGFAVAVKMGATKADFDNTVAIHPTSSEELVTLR
Sequence of UniProt P23434 (P23434 whole entry, looked up): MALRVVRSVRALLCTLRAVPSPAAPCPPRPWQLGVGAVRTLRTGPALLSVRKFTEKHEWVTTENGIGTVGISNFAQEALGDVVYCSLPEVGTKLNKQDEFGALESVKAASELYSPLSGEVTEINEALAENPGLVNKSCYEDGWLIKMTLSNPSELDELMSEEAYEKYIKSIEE
Sequence of UniProt P23327 (P23327 whole entry, looked up): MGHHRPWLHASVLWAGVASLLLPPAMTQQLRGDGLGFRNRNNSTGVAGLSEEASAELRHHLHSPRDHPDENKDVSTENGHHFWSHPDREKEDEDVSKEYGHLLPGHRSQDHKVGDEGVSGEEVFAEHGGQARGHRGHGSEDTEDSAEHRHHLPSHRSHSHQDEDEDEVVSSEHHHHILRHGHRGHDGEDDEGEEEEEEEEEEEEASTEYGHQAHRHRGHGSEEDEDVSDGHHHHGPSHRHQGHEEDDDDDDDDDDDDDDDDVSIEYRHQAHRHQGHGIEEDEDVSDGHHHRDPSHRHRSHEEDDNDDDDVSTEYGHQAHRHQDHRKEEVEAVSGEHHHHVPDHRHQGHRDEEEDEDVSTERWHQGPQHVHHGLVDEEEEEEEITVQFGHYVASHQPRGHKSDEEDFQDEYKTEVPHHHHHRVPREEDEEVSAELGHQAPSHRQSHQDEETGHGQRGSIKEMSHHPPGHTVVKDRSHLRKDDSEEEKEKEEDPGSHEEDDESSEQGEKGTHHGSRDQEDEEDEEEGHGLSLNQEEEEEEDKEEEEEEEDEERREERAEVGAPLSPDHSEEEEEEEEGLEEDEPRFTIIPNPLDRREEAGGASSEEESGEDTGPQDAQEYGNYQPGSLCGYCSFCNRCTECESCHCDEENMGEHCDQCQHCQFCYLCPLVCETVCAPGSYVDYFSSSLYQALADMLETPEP
Sequence of UniProt P36969 (P36969 whole entry, looked up): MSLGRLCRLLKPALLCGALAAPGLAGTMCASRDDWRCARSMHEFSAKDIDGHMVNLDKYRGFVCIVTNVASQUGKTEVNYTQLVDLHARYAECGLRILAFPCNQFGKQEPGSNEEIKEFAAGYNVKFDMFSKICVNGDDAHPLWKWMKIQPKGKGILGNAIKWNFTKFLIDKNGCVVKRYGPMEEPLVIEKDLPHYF
Sequence of UniProt O94925 (O94925 whole entry, looked up): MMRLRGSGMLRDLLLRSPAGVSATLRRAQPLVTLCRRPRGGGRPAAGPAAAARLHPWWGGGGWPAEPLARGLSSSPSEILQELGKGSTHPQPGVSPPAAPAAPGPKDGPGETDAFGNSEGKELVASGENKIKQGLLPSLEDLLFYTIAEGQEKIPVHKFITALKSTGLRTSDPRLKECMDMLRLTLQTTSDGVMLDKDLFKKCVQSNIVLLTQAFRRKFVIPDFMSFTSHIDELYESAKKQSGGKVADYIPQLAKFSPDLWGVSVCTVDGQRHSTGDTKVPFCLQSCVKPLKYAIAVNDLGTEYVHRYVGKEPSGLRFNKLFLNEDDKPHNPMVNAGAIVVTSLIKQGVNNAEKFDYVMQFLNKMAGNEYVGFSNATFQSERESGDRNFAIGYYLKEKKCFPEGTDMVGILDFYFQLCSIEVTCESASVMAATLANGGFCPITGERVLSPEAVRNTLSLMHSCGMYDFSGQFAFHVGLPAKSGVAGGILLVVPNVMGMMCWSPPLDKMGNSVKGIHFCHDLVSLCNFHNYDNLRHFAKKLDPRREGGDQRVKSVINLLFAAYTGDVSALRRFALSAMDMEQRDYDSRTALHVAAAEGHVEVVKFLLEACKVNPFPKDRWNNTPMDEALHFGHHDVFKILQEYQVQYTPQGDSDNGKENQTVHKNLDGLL
Sequence of UniProt Q8N9F7 (Q8N9F7 whole entry, looked up): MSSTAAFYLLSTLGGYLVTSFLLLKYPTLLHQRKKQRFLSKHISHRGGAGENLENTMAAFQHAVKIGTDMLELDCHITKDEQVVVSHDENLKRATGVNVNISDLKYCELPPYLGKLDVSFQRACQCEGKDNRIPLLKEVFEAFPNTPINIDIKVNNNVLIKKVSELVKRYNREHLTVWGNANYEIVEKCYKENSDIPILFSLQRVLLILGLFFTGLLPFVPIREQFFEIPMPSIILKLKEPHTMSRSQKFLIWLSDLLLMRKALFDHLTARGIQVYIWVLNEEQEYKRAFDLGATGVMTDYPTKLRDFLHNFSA

| Target | log2 fold change (bafetinib) | log2 fold change [1] | log2 fold change (nilotinib) | log2 fold change [2] | log2 fold change (dasatinib) | log2 fold change [3] | log2 fold change [4] | log2 fold change [5] | log2 fold change (tipifarnib) | log2 fold change (mubritinib) | log2 fold change [6] | log2 fold change [7] | log2 fold change [8] | log2 fold change [9] | log2 fold change (entinostat) | log2 fold change (vorinostat) | log2 fold change (citarinostat) | log2 fold change (silmitasertib) | log2 fold change [10] | log2 fold change [11] |
| --- | --- | --- | --- | --- | --- | --- | --- | --- | --- | --- | --- | --- | --- | --- | --- | --- | --- | --- | --- | --- |
| GTF2H3 (UniProt Q13889) | -0.009 | 0.058 | 0.041 | 0 | 0.024 | -0.064 | -0.113 | -0.02 | -0.025 | 0.023 | -0.133 | -0.152 | 0.12 | -0.063 | 0.141 | 0.037 | -0.049 | -0.004 | -0.041 | -0.015 |
| GDPD1 (UniProt Q8N9F7) | 0.088 | -0.141 | 0.1 | 0.104 | 0.023 | -0.045 | 0.046 | -0.031 | 0.106 | 0.096 | -0.024 | 0.144 | 0.067 | 0.003 | -0.011 | -0.141 | 0.051 | -0.039 | 0.096 | -0.038 |
| HAT1 (UniProt O14929) | -0.115 | 0.017 | 0.004 | -0.035 | -0.044 | -0.025 | 0.024 | 0.006 | 0.004 | -0.033 | 0.002 | 0.006 | -0.076 | 0.01 | 0.053 | 0.001 | 0.071 | 0.052 | -0.055 | -0.016 |
| HRC (UniProt P23327) | -0.098 | -0.147 | 0.01 | -0.017 | 0.055 | -0.039 | -0.038 | 0.037 | 0.016 | 0.041 | -0.161 | 0.005 | -0.02 | -0.056 | -0.114 | -0.128 | -0.011 | 0.013 | 0.023 | -0.026 |
| GATD1 (UniProt Q8NB37) | 0.008 | -0.021 | 0.059 | -0.016 | -0.011 | 0.119 | 0.046 | 0.015 | 0.029 | 0.035 | 0.012 | 0.028 | -0.037 | -0.013 | -0.084 | -0.018 | -0.031 | -0.025 | -0.673 (active) | -0.031 |
| GCSH (UniProt P23434) | -0.13 | 0.095 | -0.022 | 0.01 | 0.015 | -0.026 | 0.016 | 0.016 | -0.017 | -0.05 | 0.027 | 0.037 | 0.073 | 0.027 | -0.049 | 0.057 | 0.022 | 0.193 | -0.144 | -0.04 |
| FNTA (UniProt P49354) | -0.024 | -0.009 | -0.002 | 0.104 | 0.165 | 0.019 | 0.036 | 0.091 | 0.429 (active) | 0.013 | 0.009 | 0.061 | 0.028 | 0 | -0.02 | 0.004 | -0.02 | 0.016 | -0.001 | 0.696 (active) |
| FDXR isoform 7 (UniProt P22570) | -0.012 | -0.162 | -0.031 | -0.015 | -0.245 | -0.042 | -0.023 | 0.038 | -0.002 | -0.643 (active) | -0.03 | -0.044 | -0.083 | -0.082 | -0.006 | 0.084 | 0.031 | -0.034 | -0.197 | -0.11 |
| FANCD2 isoform 1 (UniProt Q9BXW9) | -0.06 | -0.014 | -0.145 | 0.15 | -0.167 | -0.119 | 0.126 | 0.1 | -0.024 | 0.052 | 0.087 | -0.189 | -0.304 | -0.034 | 0.022 | 0.187 | 0.11 | -0.109 | -0.034 | -0.039 |
| GCLM (UniProt P48507) | 0.016 | 0.072 | -0.101 | -0.015 | -0.095 | 0.019 | 0.042 | -0.051 | -0.133 | 0.023 | -0.028 | 0.073 | -0.088 | -0.075 | 0.093 | 0.051 | 0.074 | 0.077 | -0.022 | -0.004 |
| FDFT1 (UniProt P37268) | 0.01 | 0.016 | 0.12 | 0.071 | 0.023 | -0.019 | 0.111 | -0.047 | 0.089 | 0.022 | 0.044 | 0.064 | -0.042 | 0.035 | -0.008 | -0.018 | 0.086 | -0.031 | 0.004 | 0.093 |
| GLS (UniProt O94925) | -0.021 | 0.025 | -0.095 | -0.069 | -0.154 | 0.009 | -0.081 | 0.003 | -0.071 | -0.285 | -0.019 | 0.152 | -0.157 | -0.093 | 0.039 | 0.022 | 0.068 | 0.008 | -0.193 | -0.032 |
| GSR (UniProt P00390) | -0.031 | 0 | -0.025 | 0.02 | 0.02 | 0 | 0.002 | 0.022 | -0.058 | 0.024 | 0.008 | -0.046 | 0 | -0.03 | -0.011 | 0.019 | 0.028 | -0.027 | -0.023 | 0.018 |
| GPX4 (UniProt P36969) | 0.003 | 0.023 | 0.036 | -0.031 | 0.015 | 0.019 | 0.05 | 0.003 | -0.046 | 0.033 | -0.006 | 0.079 | -0.052 | 0.032 | -0.107 | -0.082 | -0.391 (active) | 0.004 | -0.006 | -0.049 |
